Only some compounds are listed: those with a hit (about 0.8% of all), similar ones and a draw of the others.
TRHR ag: agonists of human TRH receptor; AID 493084; hit rate 0.18% among 360,000; TRHR cells, calcium flux fluo-8, FDSS agonist mode; activation, % at 2 µM; in the data active means activation above about 30%; further: 0% is about no effect
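Steps: seed TRHR cells overnight; add fluo-8 no-wash Ca dye, RT 30 min–1.5 h; record 10 s baseline; pin-transfer compounds; monitor fluorescence 1 cycle/s for the agonist window. Calcium increases flag candidate agonists.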
Glioma ERSR ind: ER stress response induction in glioma. U87-MG GRP78 promoter luciferase reporter, 16 h. Potency, µM, for inactives: top-dose activation, most hits filed as activators. hit rate 0.02% among 420,000; active means well fitted activation curve with a large enough effect; inconclusive means small, poorly fitted or top-dose-only effect; inactive means no such curve, though single readings can be large or run the other way; further: potency means the concentration at half of the fitted maximal effect; series mostly up to about 76 µM; % of control where 0% means no effect; nearly all actives have a fitted effect of over 35% in size
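ERSR induction read as luciferase luminescence (Bright-Glo, 10 min at room temperature) in stably transfected human U87-MG glioma cells exposed to compounds for 16 h, using GRP78 as sensor.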
TRPML1 inh: inhibitors of human TRPML1 channel; Q9GZU1; TRPML1-inducible cells, Ca2+ dye fluorescence, FDSS; hits give low values; inhibition of EC80 agonist-evoked calcium signal; activity change, negative = inhibition, % (concentration not given with the values); hit rate 0.02% among 390,000; in the data active means activity change below about -50%; inconclusive means between about -30% and that limit;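 further: stimulus is agonist 54-4 at its EC80 concentration; on the % scale 0 is the no-effect control and ±100 the full control effect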
Target sequence (Q9GZU1 whole entry, looked up): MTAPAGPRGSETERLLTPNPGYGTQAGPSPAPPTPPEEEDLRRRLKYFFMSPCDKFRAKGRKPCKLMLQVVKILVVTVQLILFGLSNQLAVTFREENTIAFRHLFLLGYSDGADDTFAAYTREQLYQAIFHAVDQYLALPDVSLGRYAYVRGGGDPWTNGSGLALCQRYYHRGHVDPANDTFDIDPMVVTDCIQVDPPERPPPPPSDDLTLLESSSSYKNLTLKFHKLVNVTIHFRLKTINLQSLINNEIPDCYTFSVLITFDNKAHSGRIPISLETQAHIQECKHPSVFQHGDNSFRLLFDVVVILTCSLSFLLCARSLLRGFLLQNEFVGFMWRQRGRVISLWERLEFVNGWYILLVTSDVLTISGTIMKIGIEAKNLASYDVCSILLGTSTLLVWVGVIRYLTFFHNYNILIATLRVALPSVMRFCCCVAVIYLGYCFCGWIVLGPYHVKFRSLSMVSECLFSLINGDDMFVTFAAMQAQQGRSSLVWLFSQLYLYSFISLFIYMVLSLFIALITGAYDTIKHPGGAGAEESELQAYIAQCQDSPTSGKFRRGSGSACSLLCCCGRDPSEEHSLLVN
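Tet-induced TRPML1-DL cells loaded with Ca8 no-wash calcium dye were read kinetically on FDSS. Compound addition was followed by EC80 agonist 54-4 (4 uM final); inhibition was read over 110 s.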
TRPML1 agonist: activates the human TRPML1 channel. hit rate 0.12% among 410,000. activation, % (concentration not given with the values). Q9GZU1. TRPML1-expressing cells, Ca2+ dye fluorescence, FDSS; in the data active means activation above about 50%; inconclusive means mostly about 30% to 49%; further: 0% is about no effect
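Calcium fluorescence on an FDSS kinetic reader gave the read-out. Tet-induced TRPML1-DL cells were plated overnight, dye-loaded (Ca8 with quencher, 45-90 min, room temperature, dark), then read 110 s after compound addition, and again 110 s after 4uM final 54-4 (EC80).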
TRHR PAM: allosterically enhances the human TRH receptor | enhancement, % at 2 µM | TRHR cells, fluo-8 calcium fluorescence, EC20 TRH enhancement | P34981 | hit rate 0.66% among 360,000; in the data active means enhancement above about 30%; further: 0% is about no effect
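Enhancer read-out: after compound pinning and an initial kinetic agonist-mode read, an EC20 of TRH (10 nM final) was injected and fluo-8 calcium signal (Ex 480/Em 530) followed at 1 s/cycle for 100 cycles in TRHR-expressing cells.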
* = called active by the depositor; ? = inconclusive; nt = no result shown.

SMILES	TRHR ag	Glioma ERSR ind	TRPML1 inh	TRPML1 agonist	TRHR PAM
COc1cc(=O)n2c(c1C(=O)NCc1ccco1)CCN(C(=O)c1ccccc1-c1ncc[nH]1)CC2	nt	-2%	nt	nt	nt
S=C(Nc1ccc(Cl)cc1)NC1CCN(Cc2ccccc2)CC1	5	-1%	-3	6	38*
Cc1ccc2c(nc3s/c(=C\c4ccc(-c5ccccc5C(=O)O)o4)c(=O)n32)c1C	54*	2%	5	28	9
COC(=O)/C(N=Nc1c(C)n(C)n(-c2ccccc2)c1=O)=C(\C)O	0	-2%	-9	2	33*
CCCCCOc1ccc(C(=O)OCC(=O)Nc2cc(C)on2)cc1	2	-2%	-9	0	31*
COc1ccc(C2CC(=O)N3CN(c4ccc(C)c(Cl)c4)CSC3=C2C#N)cc1 (configuration not stated)	0	-1%	7	0	31*
CCn1ccnc1CN1CCN(CC=C(C)C)C(CCO)C1 (configuration not stated)	0	1%	5	0	31*
CCN(CC)c1ccc2cc(C(=O)NCc3ccc(F)cc3)c(=N)oc2c1	34*	nt	nt	nt	-2
c1cncc(-c2ccnc3ncnn23)c1	0	0%	16	0	33*
COC(=O)c1c(OCc2cccnc2)cc(=O)n2c1CCN(Cc1cc3c(cc1Cl)OCO3)CC2	nt	-6%	nt	nt	nt
COC(=O)C1CCN(Cc2ccc3c(c2)CN(C(=O)c2cc(C)oc2C)CCO3)CC1	nt	-2%	nt	nt	nt
CC1(C)S[C@@H]2[C@H](NC(=O)[C@H](N)c3ccccc3)C(=O)N2[C@@H]1C(=O)OCOC(=O)[C@@H]1N2C(=O)C[C@@H]2S(O)(O)C1(C)C	nt	-4%	nt	nt	nt
CCN(c1ccccc1)S(=O)(=O)c1cccc(C(=O)NCc2ccncc2)c1	0	-5%	6	0	31*
O=C(c1n[nH]c2c1CCCC2)N1CCOc2ccc(C(O)C3CCCCC3)cc2C1 (configuration not stated)	nt	-4%	nt	nt	nt
COc1cc(Cl)c(C)cc1Nc1nc2ccccc2c2nnc(C)n12	0	-3%	26	1	33*
O=C(Cn1nc(-c2ccc(Cl)cc2)ccc1=O)N1CCN(c2ccccc2)CC1	1	-2%	-4	0	32*
CCC1CN(Cc2ccc(COC)o2)Cc2cc(OC)ccc2O1 (configuration not stated)	nt	-2%	nt	nt	nt
C/C(=N\NC(=O)c1nn(C)c(C)c1Br)c1ccc(NC(=O)c2ccoc2C)cc1	-1	-1%	-1	-1	31*
O=C1c2cccc3c(N4CCCCC4)ccc(c23)C(=O)N1CCO	69*	5%	-13	?	10
COc1ccc(CN2CCOc3ccc(CN4CCC(Oc5cccnc5)CC4)cc3C2)c(F)c1	nt	-1%	nt	nt	nt
O=C(CCn1c(=O)[nH]c2ccsc2c1=O)N1CCN(c2ccc([N+](=O)[O-])cc2)CC1	0	-4%	12	3	36*
CC(=O)c1cccc(NC(=O)N2CCN(S(C)(=O)=O)CC2)c1	0	-3%	-4	0	34*
O=C1c2ccccc2C(=O)N1c1cccc(O)c1	nt	-3%	nt	-1	nt
COC(=O)c1ccc(NC2CC(=O)N(c3ccccc3C)C2=O)cc1 (configuration not stated)	0	-5%	-7	0	-1
CCCNC(=O)c1c(NC(=O)c2ccccc2F)sc2c1CCCCC2	0	-3%	-1	0	35*
SMILES	TRHR ag	Glioma ERSR ind	TRPML1 inh	TRPML1 agonist	TRHR PAM
CN1C(=O)c2ccc(N3CCCC3)cc2C1=O	-1	2%	2	5	5
Cc1cccc(CNC(=O)c2cnn(-c3nccc(-c4cc(C)sc4C)n3)c2C)n1	nt	-4%	nt	nt	nt
O=C(NCc1ccccc1)c1ccc(C(=O)N(C2CCCCC2)C2CCCCC2)cc1	-1	-6%	?	119*	-10
CC1CCN(c2ccc3c(c2)S(=O)(=O)c2cccc(C(=O)NCc4ccc(F)cc4)c2C3=O)CC1	78*	-4%	-13	?	7
Fc1ccc(F)c(Nc2c3c(nc4ccc(Cl)cc24)CCC3)c1	-1	-2%	30	1	43*
CC1CCCC(NC(=O)C2CCCN2S(=O)(=O)c2cccc3nsnc23)C1C (configuration not stated)	1	-4%	1	0	36*
Cc1ccc2nc(CSc3nnc(-c4ccco4)n3-c3ccccc3)cc(=O)n2c1	nt	-3%	-17	0	nt
COc1cc(=O)n2c(c1C(=O)NCc1ccco1)CCN(Cc1cccc(C(F)(F)F)c1)CC2	nt	-5%	nt	nt	nt
COc1ccc(/C=C/CN2CCN(CCc3ccccc3)C(CCO)C2)cc1 (configuration not stated)	0	1%	-4	0	39*
O=C(OCCN1C(=O)c2cccc3c(N4CCOCC4)ccc(c23)C1=O)c1ccccc1Cl	0	-6%	-3	?	12
COc1cc(OC)c(NC(=O)CSc2cc(=O)n(C)c3ccc(Cl)cc23)cc1Cl	0	-1%	16	0	40*
CC(=O)c1ccc(-c2ccc(-c3cc(=O)oc4c(C(C)C)ccc(C)c34)cc2)cc1	nt	-1%	-1	64*	nt
O=S(=O)(NC1CCCC(NS(=O)(=O)c2c(F)cccc2F)C1)c1ccc2c(c1)OCCO2 (configuration not stated)	3	nt	nt	nt	10
COc1cc2nc(N(C)C)c(CNCc3nonc3C)cc2c(OC)c1OC	nt	-6%	nt	nt	nt
C=C(C)c1cc2c(s1)c1cnn(Cc3ccccc3F)c(=O)c1n2C	1	nt	nt	nt	7
O=C(NN1C(=O)C2C3C=CC(C4CC34)C2C1=O)c1ccc(Cl)c(Cl)c1 (configuration not stated)	1	-2%	-8	0	30*
COc1ccc(CN2CCC3(CC2)c2ccccc2[C@@H](NC(=O)c2ccccc2OC)[C@@H]3O)cc1O	nt	2%	nt	nt	nt
CS(=O)(=O)N(CC(=O)NCCc1ccccc1)C1CCCCC1	0	-5%	-7	0	40*
COc1ccc(C(=O)c2sc(Nc3ccccc3)nc2N)cc1	1	6%	-14	0	8
CCN1/C(=C/c2ccc3cc(C)ccc3[n+]2CC)Sc2cc(C)c(C)cc21	13	-12%	2	16	29
CCOC(=O)Cn1c(=O)n(CC(=O)OCC)c2ccccc21	1	-3%	-6	-1	-4
COc1cc(=O)n2c(c1C(=O)NCc1ccsc1)CCN(Cc1nc3ccccc3[nH]1)CC2	nt	0%	nt	nt	nt
COc1ccc2nc(/N=C\N(C)C)sc2c1	0	-4%	4	1	5
CN1/C(=C\C(=O)c2cccnc2)C(C)(C)c2ccccc21	1	-2%	-15	2	2
COc1cc(=O)n2c(c1C(=O)N(C)Cc1nonc1C)CCN(Cc1cccc(Cl)c1)CC2	nt	-4%	nt	nt	nt
Cc1c(C(=O)N2CC3CCC2C3)sc2ncnc(NCCc3c[nH]c4ccccc34)c12 (configuration not stated)	nt	-2%	nt	nt	nt
CN1C(=O)c2cccc3c(Cl)ccc(c23)C1=O	0	2%	2	0	-2
CCN(CC)c1ccc2cc(-c3nnc(-c4ccccc4)o3)c(=O)oc2c1	224*	2%	-15	72*	16
